High-throughput results from PubChem.
Tat export inh: E. coli Tat export inhibitors, primary screen, MC4100, TorA-mCherry reporter, fluorescence, single point; inhibition, % at 10 µM; 0.036% of 340,000 active;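 active means mean replicate inhibition at least 50% and at least half of replicates individually reaching 50%; inconclusive means only one of the two criteria met; inactive means neither criterion met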;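 further: exported cargo escapes ClpAP degradation while cytoplasmic cargo is degraded and loses fluorescence; 0% = median of neutral control wells and 100% = median of NaSCN control wells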
AI-2 QS modul: Vibrio harveyi AI-2 quorum sensing modulators, primary screen, JMH597 strain, luminescence/OD600 ratio; Vibrio harveyi JMH597 AI-2 luminescence/OD600 ratio, 9 h; active compounds read low; strain lacks LuxN and CqsS sensors; 0 = neutral-control median; 0.4% of 300,000 active; activity change, % at 7.5 µM; AID 2094, 2009; in the data active means activity change below about -75%, passing the limit was not always enough; inconclusive means no clear call, values can overlap the other calls;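 further: luminescence divided by OD600 gain over 9 h not by final OD600 alone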
phage Ecoli inh: growth loss of phage-infected E. coli, primary screen, RecBCD inhibitor project, absorbance, with phage, HTS | inhibition, % at 11.9 µM | 0.26% of 360,000 active | AID 651602, 2012; in the data active means inhibition above about 11%
E coli growth-1: E. coli growth inhibition, primary screen, OD600; 0.21% of 330,000 active; OD600 absorbance (no concentration beside the values); AID 1053175, 2014; Escherichia coli growth, 23 h; active compounds read low;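 active means OD600 absorbance below the run mean of sample wells minus 3.6 SD, in any replicate, cut at about 0.56 in these data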
AddAB inh: growth inhibition of E. coli expressing H. pylori AddAB, primary screen, AddAB inhibitor project, absorbance; inhibition, % at 11.9 µM; AID 435030, 2010; 0.29% of 330,000 active; in the data active means inhibition above about 12%;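 further: 0% = vehicle wells of infected cells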
E coli growth-2: E. coli V3065 growth inhibition, primary screen, counter-screen for AddAB inhibitor project, absorbance, OD600. 0.27% of 330,000 active. inhibition, % at 11.9 µM. 18 h;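 active means inhibition above the campaign's mean inhibition across all tested compounds plus 3 SD, cut at about 9.9% in these data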;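 further: uninfected addAB+ strain grown without phage in ampicillin broth; 0% = DMSO wells and 100% = ciprofloxacin 0.95 µg/ml wells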
AddAB confirm: growth loss of phage-infected E. coli expressing H. pylori AddAB, confirmation, AddAB inhibitor project, absorbance, E. coli V3065, T4 phage, triplicate | shares compounds with AddAB inh | OD; T4 phage with gene 2 nonsense mutations | inhibition, % at 11.9 µM | 64% of 880 active;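 active means mean inhibition above a set limit taken from the earlier primary screen, cut at about 13% in these data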;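 further: higher means less bacterial growth since AddAB block lets phage replicate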
RecBCD counter: growth loss of RecBCD+ E. coli with mutant T4 phage, counter-screen for AddAB inhibitor project, absorbance, V66 E. coli; shares compounds with AddAB inh; OD growth; inhibition, % at 11.9 µM; 73% of 880 active; AID 488955, 2010;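 active means mean inhibition above the mean of solvent-only control wells plus 3 SD, cut at about 4% in these data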;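 further: optical density read after an 18 h incubation at 37 °C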
bact viab count: bacterial viability inhibition counter-screen, confirmation, counter-screen for AddAB inhibitor project, absorbance. 35% of 880 active. inhibition, % at 11.9 µM. absorbance (AddAB counterscreen). AID 488956, 2010. shares compounds with AddAB inh; in the data active means inhibition above about 25%
Numbers without * were called inactive. This is a sample that favours compounds with a hit; in the whole collection about 0.79% have one here.

For CC(=NOCC(=O)Nc1ccc(F)c(F)c1F)c1cc2ccccc2o1 the results were E coli growth-1 0.63.
CC(=O)Nc1ccc2nc(NC(=O)c3ccc([N+](=O)[O-])o3)sc2c1 was read as Tat export inh -12.1, AI-2 QS modul 17.8, phage Ecoli inh 1.4, E coli growth-1 0.625, AddAB inh 15.0*, E coli growth-2 9.4, AddAB confirm 40.8*, RecBCD counter 5.7* and bact viab count 12.2.
For O=C(Nc1nnc(C2CCCO2)s1)c1cccs1 (configuration not stated) the results were Tat export inh 3.1, AI-2 QS modul 23.7, phage Ecoli inh 2.1, E coli growth-1 0.687, AddAB inh 0.8 and E coli growth-2 1.3.
Screening CC1CCCN(Cc2nc3c(c(=O)n(C)c(=O)n3C)n2Cc2c(F)cccc2Cl)C1 (configuration not stated) returned Tat export inh -11.0, AI-2 QS modul 15.0, phage Ecoli inh -1.2, E coli growth-1 0.784, AddAB inh 98.6*, E coli growth-2 16.2*, AddAB confirm -1.2, RecBCD counter 0.7 and bact viab count -1.6.
`CC(=O)Nc1ccc2nc(SCC(=O)Nc3ccc(N4CCOCC4)c(Cl)c3)sc2c1` gave Tat export inh -6.1, AI-2 QS modul 23.6, phage Ecoli inh 2.6, E coli growth-1 0.671, AddAB inh 2.1 and E coli growth-2 -3.4.
For CC(C)(C)/C(O)=C(/C#N)c1nc2ccccc2[nH]1 the results were Tat export inh 7.1, AI-2 QS modul 8.8, phage Ecoli inh -3.3, AddAB inh -2.0 and E coli growth-2 0.0.
`CCCCOC(=O)c1ccc(NC(=S)N2CCN(c3ncc4c(=O)c(C(=O)O)cn(CC)c4n3)CC2)cc1` gave Tat export inh 1.7, AI-2 QS modul 17.6, phage Ecoli inh 3.4, E coli growth-1 0.65, AddAB inh 3.2 and E coli growth-2 4.5.
Screening O=C(COc1cccc2cccnc12)Nc1nccs1 returned Tat export inh -4.7, AI-2 QS modul -4.6, phage Ecoli inh -0.2, E coli growth-1 0.634, AddAB inh -1.4 and E coli growth-2 -2.9.
Screening CC1(c2ccc(Cl)cc2)NC(=O)N(CC(=O)NCc2ccc(F)cc2)C1=O (configuration not stated) returned Tat export inh -7.0, AI-2 QS modul 28.3, phage Ecoli inh -0.9, E coli growth-1 0.669, AddAB inh 3.9 and E coli growth-2 1.7.
Screening COc1ccc(N(CC(=O)NN=Cc2ccc3c(c2)OCO3)S(=O)(=O)c2ccc(NC(C)=O)cc2)cc1 returned E coli growth-1 0.699.
`Cc1nnc(NN=Cc2ccc(O)c([N+](=O)[O-])c2)[nH]c1=O` gave E coli growth-1 0.693.
Screening CCn1cc(C(=O)O)c(=O)c2cnc(N3CCN(C(=S)Nc4ccccc4C(F)(F)F)CC3)nc21 returned Tat export inh 3.3, AI-2 QS modul 15.1, phage Ecoli inh 5.9, E coli growth-1 0.536, AddAB inh 98.0*, E coli growth-2 94.5*, AddAB confirm 48.7*, RecBCD counter 2.1 and bact viab count 23.1.
`CCCc1c(C)nc2ccc(OC)cc2c1SCCC(=O)O` gave Tat export inh -5.5, AI-2 QS modul -2.2, phage Ecoli inh 0.1, E coli growth-1 0.683, AddAB inh 15.5*, E coli growth-2 -0.7, AddAB confirm 1.6, RecBCD counter 0.5 and bact viab count -2.3.
`Cc1cccc(-n2ncc3c(N4CCC5(CC4)OCCO5)ncnc32)c1` gave Tat export inh -3.5, AI-2 QS modul 32.0, phage Ecoli inh 1.8, E coli growth-1 0.736, AddAB inh 31.6*, E coli growth-2 4.6, AddAB confirm 3.1, RecBCD counter -0.1 and bact viab count -0.6.
`N/C(=N/OC(=O)c1ccccc1Cl)c1ncc([N+](=O)[O-])s1` gave Tat export inh -11.4, AI-2 QS modul -86.3*, phage Ecoli inh 2.9, AddAB inh 14.0*, E coli growth-2 10.2*, AddAB confirm 37.4*, RecBCD counter 3.5 and bact viab count 9.3.
Screening CCN1C(=O)C2C(c3ccc(-c4ccc(F)cc4)c(OC)c3)N3CCCC[C@@]3(C(=O)OC)C2C1=O (some centres not stated) returned E coli growth-1 0.699.
`COc1cccc(/C=N/NC(=O)N/N=C/c2cccc(OC)c2O)c1O` gave Tat export inh -4.8, AI-2 QS modul -22.1, phage Ecoli inh 10.9, AddAB inh 15.3*, E coli growth-2 12.4*, AddAB confirm 12.1, RecBCD counter 11.4* and bact viab count 8.6.
For O=C(Nc1ccccc1Cl)c1ccc([N+](=O)[O-])o1 the results were Tat export inh -17.2, AI-2 QS modul -1.2, phage Ecoli inh 8.6, E coli growth-1 0.571, AddAB inh 31.3*, E coli growth-2 23.9*, AddAB confirm 92.2*, RecBCD counter 10.4* and bact viab count 28.9*.
O=C(COc1ccccc1)Nc1ccc(S(=O)(=O)N2CCCCCC2)cc1 was read as Tat export inh -1.2, AI-2 QS modul inconclusive, phage Ecoli inh 2.6, E coli growth-1 0.725, AddAB inh 4.3 and E coli growth-2 0.8.
O=C(Nc1cccc(NC(=O)c2ccc([N+](=O)[O-])o2)c1)c1ccco1 was read as Tat export inh -30.4, AI-2 QS modul 48.9, phage Ecoli inh 10.0, E coli growth-1 0.46*, AddAB inh 24.1*, E coli growth-2 17.2*, AddAB confirm 98.6*, RecBCD counter 10.0* and bact viab count 30.2*.
CCOC(=O)CC1C(C(=O)OCC)ON2OC(C(=O)OC)C(C(=O)OCC)C12 (configuration not stated) was read as Tat export inh -4.4, AI-2 QS modul 3.7, phage Ecoli inh 0.9, E coli growth-1 0.665, AddAB inh 46.4*, E coli growth-2 21.0*, AddAB confirm -3.0, RecBCD counter 0.6 and bact viab count -1.6.
O=c1ccsc2ccccc12 was read as phage Ecoli inh 0.4 and E coli growth-1 0.7.
COC(=O)CC1C(C(=O)OC)ON2OC(C(=O)OC)C(C(=O)OC)C12 (configuration not stated) was read as Tat export inh 0.8, AI-2 QS modul 0.2, phage Ecoli inh 4.4, E coli growth-1 0.692, AddAB inh 0.2 and E coli growth-2 -1.6.
Screening Cc1cc(C(F)(F)F)n2ncc(C(=O)O)c2n1 returned Tat export inh -4.2, AI-2 QS modul 34.5, phage Ecoli inh 3.6, E coli growth-1 0.758, AddAB inh 16.9*, E coli growth-2 6.4, AddAB confirm -1.7, RecBCD counter 1.3 and bact viab count -0.1.
